# High-throughput results (PubChem)
# FBPA Giardia inh – inhibitors of Giardia lamblia fructose-1,6-bisphosphate aldolase; AID 2451; purified Giardia FBPA; A8B2U2; hit rate 0.71% among 290,000; Potency, µM (top dose mostly 59.6 µM), for inactives: top-dose activity, negative = inhibition, most hits filed as inhibitors; active = well fitted inhibition curve with a large enough effect; inconclusive = small, poorly fitted or top-dose-only effect, or effect the other way; note: nearly all actives have a fitted effect of over 55% in size
# Target sequence (A8B2U2 whole entry, looked up): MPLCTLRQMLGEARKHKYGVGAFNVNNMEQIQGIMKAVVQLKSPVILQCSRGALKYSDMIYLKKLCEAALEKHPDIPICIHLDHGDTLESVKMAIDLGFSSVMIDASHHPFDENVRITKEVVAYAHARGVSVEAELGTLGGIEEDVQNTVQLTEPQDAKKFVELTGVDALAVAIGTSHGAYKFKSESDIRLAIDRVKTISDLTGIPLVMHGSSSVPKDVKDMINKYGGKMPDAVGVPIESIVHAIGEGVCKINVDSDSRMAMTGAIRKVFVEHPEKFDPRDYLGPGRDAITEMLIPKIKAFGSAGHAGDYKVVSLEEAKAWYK
#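 40 nM FBPA preincubated 10 min at RT with compound (up to 57.5 uM final), then substrate plus GAPDH/TPI/NAD/arsenate coupling and diaphorase/resazurin added. Fluorescence read after 20 min at RT, 525/598 nm.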
# VACV Venus inh – inhibitors of vaccinia virus (Venus reporter) | Vaccinia virus Venus reporter expression, fluorescence | Potency, µM (top dose mostly 36.5 µM), inactives show at the top dose activity change, negative = inhibition, hits mostly inhibitors | hit rate 0.46% among 330,000; calls by dose curve; tested in A549 cells; note: nearly all actives have a fitted effect of over 30% in size
# FMDV antiviral – foot and mouth disease virus antiviral activity; FMDV antiviral cell-based qHTS; Potency, µM (titrated, usually from 57.9 µM), for inactives: top-dose activity change, negative = inhibition, usual class: inhibitors; hit rate 1.2% among 410,000; calls by dose curve; tested in HEK293T cells; note: read-out not given here; nearly all actives have a fitted effect of over 45% in size
# Vaccinia mCherry – vaccinia inhibition (mCherry reporter). Vaccinia virus mCherry reporter infection, fluorescence. Potency, µM (doses to about 36.5 µM), for inactives: at the top dose activity change, negative = inhibition, hits mostly inhibitors. hit rate 0.63% among 310,000. AID 720579; calls by dose curve; tested in A549 cells; note: nearly all actives have a fitted effect of over 35% in size
# Starred values were filed as active, the others as inactive; i = inactive; ? = inconclusive; / = not tested or not shown; [ ] = remark or other dose. The list is not random: actives were taken first. Their share in the collection is about 2.2%. % is set by controls: 0 for no effect and ±100 for the full control effect; potency is the fitted concentration of half-maximal effect.
SMILES,FBPA Giardia inh,VACV Venus inh,FMDV antiviral,Vaccinia mCherry
O=C1NC2C(=CC(O)C(O)C2O)c2cc3c(c(O)c21)OCO3 (configuration not stated),/,0.1µM*,-10%,8.9µM*
CCC(=O)N1CCc2cc(S(=O)(=O)CCC(=O)Nc3ccc(Cl)c(C(F)(F)F)c3)ccc21,/,7.9µM*,0%,5µM*
COC(=O)c1sccc1NC(=O)c1c(F)c(F)c(F)c(F)c1F,/,-6%[7.34 µM],22µM*,i[7.34 µM]
COc1ccc(O)c(CN2CCOc3c(cc(-c4cccc(OC)n4)cc3OC)C2)c1,/,-5%,-14%,-15%
O=C1N[C@@H](Cc2ccccc2)COC(=O)[C@H](Cc2ccc(F)cc2)CC/C=C/C[C@H]1CC(=O)N(CCO)Cc1ccccc1,/,?,-32%,?
C[C@@H]1CN([C@@H](C)CO)C(=O)Cc2cc(NC(=O)Nc3ccc(F)cc3)ccc2O[C@@H]1CN(C)Cc1ccc(Cl)c(Cl)c1,/,11µM*,?,?
COc1ccc(/C=C2/CSC/C(=C/c3ccc(OC)c(OC)c3)C2=O)cc1OC,/,?,3.5µM*,2.5µM*
CCCCOc1ccc(C(=O)Nc2ccc3c(c2)N(C(C)=O)CCC3)cc1,/,-15%,3.2µM*,i
CS(=O)(=O)c1ccc(C(=O)OCC(=O)Nc2ccc(OC(F)(F)F)cc2)cc1[N+](=O)[O-],/,-13%,/,-13%
NC1CCCC[C@H]1N (some centres not stated),-10%,/,/,/
Cc1ccc(-c2n[nH]c(=S)n2/N=C/c2ccc(C)o2)cc1,8%,-10%,-15%,-14%
O=C(N/N=C/c1cc(Br)c(O)c(Br)c1O)c1ccc2c(c1)OCCO2,-19%,?,31%,?
Cc1ccc2c(c1)COc1c3ccc(C(=O)NCC4CC4)cc3nn1-2,7%,?,7%,-8%
CN(C)c1ccc(/C=N/NC(N)=S)cc1[N+](=O)[O-],-26%,4µM*,28%,3.5µM*
COc1ccc(CNC(=O)c2c(C)oc3c2C(=O)c2ccccc2C3=O)cc1,?,8.9µM*,?,7.1µM*
OC1COC(OCc2ccccc2)C(O)C1O (configuration not stated),5%,1%,-8%,-20%
CC(C)(C)c1ccc(/C=N/Nc2ccc(C(=O)O)cc2)cc1,11%,?,7.1µM*,?
CCc1noc(C)c1C(=O)N1CCOc2ccc(CN3CCCC(C(=O)c4cccnc4)C3)cc2C1 (configuration not stated),/,-17%,-6%,-4%
COc1cccc(NC(=O)CSc2ccc(-c3sc(C)nc3C)nn2)c1,5%,-20%,32µM*,?
CCS(=O)(=O)c1ncc(Cl)c(C(=O)NCc2ccccc2)n1,/,-10%,?,-14%
CCOC(=O)CSC1=NC(=O)/C(=C/c2ccc(OC)cc2)S1,-5%,?,25µM*,?
C=CSc1sc(Cl)c(N2CCOCC2)c1[N+](=O)[O-],1%,-8%,?,-12%
COC(=O)CNC(=O)c1cnn(-c2ncc3c(n2)-c2ccccc2CCC3)c1C1CC1,/,3%,48%,-14%
CCOc1ccccc1C1CC(=O)Nc2cc(C)c(C)cc21 (configuration not stated),1%,/,-18%,/
CCN(CC)S(=O)(=O)c1cccc(C(=O)Nc2cc(C)cc(C)c2)c1,-1%,-16%,28%,-24%
SMILES,FBPA Giardia inh,VACV Venus inh,FMDV antiviral,Vaccinia mCherry
COc1ccc(NC(=O)CCc2nnc3ccc(N4CCC5(CC4)OCCO5)nn23)cc1,-8%,-6%,-9%,i
CC[C@@]1(c2cccc(C)c2)C(=O)N(C(=O)OC)N1C(=O)OC,5%,?,-21%,?
CCCCNC(=O)N1CCN(c2ccnc3cc(Cl)ccc23)CC1,-6%,-22%,32µM*,-18%
COc1ccc(C(=O)Nc2ccc(OCc3ccccc3)cc2)cc1[N+](=O)[O-],2%,/,0%,/
Cc1c(C(=O)NCCC2CCCN2C)cnn1-c1nccc(-c2ccccc2F)n1 (configuration not stated),/,5%,-14%,-7%
Cc1ccc(NC(=O)c2cnc3sc(N4CCOCC4)nn3c2=O)cc1N(C)C,/,?,32µM*,?
CC1CCCC(NC(=O)NC(=O)CCl)C1C (configuration not stated),-16%,/,20µM*,/
CCCCOc1ccc(CNC(=O)Cc2ccc(NC(=O)N3CCCCc4ccccc43)cc2)cc1,/,-21%,?,-17%
CC1CCC(NC(=O)c2ccc(CS(=O)(=O)c3ccc(Cl)cc3)o2)CC1 (configuration not stated),/,-4%,32µM*,-9%
Cc1ccc2c(c1)Oc1ccc(NC(=O)CCl)cc1C(=O)N2,3%,-21%,14µM*,-27%
C=CCn1c(C)cc(C(=O)CN2C(=O)c3ccccc3S2(=O)=O)c1C,/,-22%,40µM*,i
CCOC(=O)N1CCN(C(=O)COc2cccc3c2CCN(Cc2ccc(F)cc2)C3=O)CC1,2%,-24%,14µM*,?
C=C1C(=O)OC2C1C(OC(=O)C(C)=CC)CC(=C)C1C(O)C3OC3(C)C21O (configuration not stated),/,-15%,28µM*,-1%
C=CCn1c(O)c(C(C)=NCc2cc(OC)cc(OC)c2)c(=O)[nH]c1=O,-11%,5µM*,-24%,8.9µM*
COC(=O)CSc1cccc2c1C(=O)CC2c1ccccc1 (configuration not stated),12%,5%,27%,i
COc1cccc(CN2C(=O)NC(C)(C3CCN(Cc4ccc(C)o4)CC3)C2=O)c1OC (configuration not stated),/,-20%,-17%,-24%
Cc1cccc2nc(CNC(=O)CN3Cc4cc(Cl)ccc4OC(C)C3)cn12 (configuration not stated),/,0%,-5%,-11%
CN(C)c1ccc(/C=C/c2ccnc3ccc([N+](=O)[O-])cc23)cc1,/,41%,/,-14%
O=[N+]([O-])c1ccc(N2CCCC(C(F)(F)F)C2)c2ccncc12 (configuration not stated),?,7.9µM*,?,2.8µM*
COc1ccc2oc3cc(C)[n+]([O-])c(-c4ccc(Br)cc4)c3c2c1,10%,-16%,32µM*,-27%
O=C(c1cccs1)N(Cc1nc2sc3c(c2c(=O)[nH]1)CCCC3)C1CCCC1,15%,-17%,5%,13µM*
COc1cc(-c2c(C#N)c(N)nc3c2CCCC3)ccc1O,-5%,-21%,?,?
N#Cc1ccc(C(=O)Nc2nc3ccccc3[nH]2)cc1,27%,-1%,-4%,-18%
Cc1cc(Cl)n2nc(C)c(-c3ccc(Cl)cc3)c2n1,2%,14µM*,?,?
COc1ccc(-c2ccc3oc(-c4ccc(OC)cc4)c(C#CCO)c3c2)cc1,/,?,8.9µM*,-26%
CCOC(=O)OCC1OC(CCc2ccccc2)CCC1Oc1ccc(OC)cc1 (configuration not stated),1%[12.9 µM],/,/,/
C[C@@H]1CCCCO[C@H](CN(C)Cc2ccc(C(F)(F)F)cc2)[C@H](C)CN([C@@H](C)CO)C(=O)c2cc(NC(=O)Cc3ccccc3)ccc2O1,/,11µM*,?,?
COc1ccc(/C=C/c2c([N+](=O)[O-])c(=O)n(C)c(=O)n2C)cc1OC,-1%,-2%,/,-5%
O=C(c1ccccc1)c1coc2c1C(=O)c1ccccc1C2=O,-22%,-6%,?,-10%
